These results are taken from ChEMBL document CHEMBL1961873, “Compounds: GSK PKIS; Assays: Nanosyn kinase panel” (2012).

Assay [1] addresses Sphingosine kinase 1 (Homo sapiens) (UniProt Q9NYA1). Particulars: at 1 µM.
In assay [2] the target is T1, Sphingosine kinase 2 (Homo sapiens) (UniProt Q9NRA0).
T1 sequence (whole entry): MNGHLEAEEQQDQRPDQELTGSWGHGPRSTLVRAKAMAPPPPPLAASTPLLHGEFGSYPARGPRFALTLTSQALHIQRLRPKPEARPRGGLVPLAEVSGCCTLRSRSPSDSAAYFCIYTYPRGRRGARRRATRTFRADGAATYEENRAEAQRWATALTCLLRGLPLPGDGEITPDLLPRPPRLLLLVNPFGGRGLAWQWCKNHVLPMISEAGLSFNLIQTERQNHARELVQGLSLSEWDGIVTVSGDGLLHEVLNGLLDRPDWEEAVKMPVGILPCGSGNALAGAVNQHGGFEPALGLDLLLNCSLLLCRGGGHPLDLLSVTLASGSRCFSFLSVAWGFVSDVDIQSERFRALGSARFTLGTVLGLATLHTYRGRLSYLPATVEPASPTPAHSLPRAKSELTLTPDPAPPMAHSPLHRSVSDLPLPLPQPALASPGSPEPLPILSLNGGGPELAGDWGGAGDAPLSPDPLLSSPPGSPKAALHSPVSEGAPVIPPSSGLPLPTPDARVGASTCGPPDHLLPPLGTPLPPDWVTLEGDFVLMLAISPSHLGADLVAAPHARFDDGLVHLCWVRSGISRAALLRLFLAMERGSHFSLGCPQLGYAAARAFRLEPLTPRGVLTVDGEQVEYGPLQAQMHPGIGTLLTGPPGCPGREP
The conditions noted are these: at 0.1 µM.

For assay [3], the target named is T1, Sphingosine kinase 2 (Homo sapiens). Particulars: at 1 µM.
Assay [4] has as its target Casein kinase II subunit alpha (Homo sapiens) (UniProt P68400). The conditions noted are these: at 0.1 µM.
The target is the same in assay [5]. Particulars: at 1 µM.
Assay [6] has as its target T2, Inhibitor of nuclear factor kappa-B kinase subunit alpha (Homo sapiens) (UniProt O15111).
T2 sequence (whole entry): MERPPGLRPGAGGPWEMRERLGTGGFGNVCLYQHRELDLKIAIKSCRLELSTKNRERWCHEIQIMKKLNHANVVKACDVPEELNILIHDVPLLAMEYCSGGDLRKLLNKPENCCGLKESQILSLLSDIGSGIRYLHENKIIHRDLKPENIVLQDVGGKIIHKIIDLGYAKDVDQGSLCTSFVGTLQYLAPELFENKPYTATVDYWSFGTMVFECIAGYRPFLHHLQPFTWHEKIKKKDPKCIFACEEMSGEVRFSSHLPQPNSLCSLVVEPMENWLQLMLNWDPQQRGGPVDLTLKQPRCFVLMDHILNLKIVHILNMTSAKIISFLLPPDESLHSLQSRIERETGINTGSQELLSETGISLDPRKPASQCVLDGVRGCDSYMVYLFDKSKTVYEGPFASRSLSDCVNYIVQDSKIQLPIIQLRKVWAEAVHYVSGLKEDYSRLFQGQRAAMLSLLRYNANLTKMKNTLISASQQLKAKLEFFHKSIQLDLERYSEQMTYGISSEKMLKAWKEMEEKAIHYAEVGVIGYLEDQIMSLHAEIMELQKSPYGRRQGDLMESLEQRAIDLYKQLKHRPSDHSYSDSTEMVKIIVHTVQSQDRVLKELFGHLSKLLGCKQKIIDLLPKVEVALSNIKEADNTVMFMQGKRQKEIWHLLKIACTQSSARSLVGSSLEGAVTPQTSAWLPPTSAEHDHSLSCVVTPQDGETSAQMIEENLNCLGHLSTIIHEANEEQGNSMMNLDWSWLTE
Particulars: at 0.1 µM.

For assay [7], the target named is T2, Inhibitor of nuclear factor kappa-B kinase subunit alpha (Homo sapiens). Particulars: at 1 µM.
Assay [8] addresses T3, Inhibitor of nuclear factor kappa-B kinase subunit beta (Homo sapiens) (UniProt O14920).
T3 sequence (whole entry): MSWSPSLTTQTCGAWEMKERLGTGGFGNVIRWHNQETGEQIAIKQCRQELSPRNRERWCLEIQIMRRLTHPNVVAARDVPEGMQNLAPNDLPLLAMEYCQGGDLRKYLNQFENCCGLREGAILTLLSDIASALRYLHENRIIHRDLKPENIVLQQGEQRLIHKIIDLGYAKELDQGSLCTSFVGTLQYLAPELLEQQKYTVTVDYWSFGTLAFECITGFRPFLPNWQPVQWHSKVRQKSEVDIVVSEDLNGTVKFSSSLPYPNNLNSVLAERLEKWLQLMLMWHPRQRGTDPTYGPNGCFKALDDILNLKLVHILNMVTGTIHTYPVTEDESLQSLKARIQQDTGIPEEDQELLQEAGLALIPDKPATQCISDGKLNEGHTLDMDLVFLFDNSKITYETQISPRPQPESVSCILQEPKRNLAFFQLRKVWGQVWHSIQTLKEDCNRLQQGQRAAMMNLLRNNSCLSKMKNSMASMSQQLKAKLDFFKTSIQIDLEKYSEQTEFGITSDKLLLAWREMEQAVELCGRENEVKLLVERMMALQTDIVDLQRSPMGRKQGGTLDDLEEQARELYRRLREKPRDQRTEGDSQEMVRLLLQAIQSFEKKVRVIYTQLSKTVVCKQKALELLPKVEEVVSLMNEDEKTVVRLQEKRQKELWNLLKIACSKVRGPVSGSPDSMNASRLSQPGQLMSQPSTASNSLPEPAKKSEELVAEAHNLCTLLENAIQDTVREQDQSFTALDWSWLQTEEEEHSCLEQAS
The conditions noted are these: at 0.1 µM.

Assay [9] addresses T3, Inhibitor of nuclear factor kappa-B kinase subunit beta (Homo sapiens). The conditions noted are these: at 1 µM.
In assay [10] the target is T4, Inhibitor of nuclear factor kappa-B kinase subunit epsilon (Homo sapiens) (UniProt Q14164).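 Note: mean inhibition of IKKε reported, from the GSK PKIS dataset.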
T4 sequence (whole entry): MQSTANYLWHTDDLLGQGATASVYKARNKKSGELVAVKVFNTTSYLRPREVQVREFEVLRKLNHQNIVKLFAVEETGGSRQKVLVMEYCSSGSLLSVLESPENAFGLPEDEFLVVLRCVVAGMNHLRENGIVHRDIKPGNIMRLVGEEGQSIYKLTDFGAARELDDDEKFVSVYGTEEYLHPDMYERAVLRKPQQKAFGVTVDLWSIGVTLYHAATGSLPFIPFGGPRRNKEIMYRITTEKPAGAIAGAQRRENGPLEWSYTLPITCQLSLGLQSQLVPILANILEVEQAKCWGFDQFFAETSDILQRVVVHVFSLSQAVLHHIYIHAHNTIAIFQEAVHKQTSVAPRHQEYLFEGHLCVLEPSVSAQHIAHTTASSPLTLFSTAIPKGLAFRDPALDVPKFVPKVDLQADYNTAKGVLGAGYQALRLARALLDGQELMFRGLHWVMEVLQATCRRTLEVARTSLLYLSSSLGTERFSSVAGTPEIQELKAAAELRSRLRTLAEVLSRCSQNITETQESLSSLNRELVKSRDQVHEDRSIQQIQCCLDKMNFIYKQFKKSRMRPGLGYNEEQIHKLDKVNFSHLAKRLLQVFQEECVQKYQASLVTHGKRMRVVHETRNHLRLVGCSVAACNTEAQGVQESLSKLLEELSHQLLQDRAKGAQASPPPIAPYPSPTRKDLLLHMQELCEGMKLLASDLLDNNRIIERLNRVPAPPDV
Particulars: at 0.1 µM.

Sphingosine kinase 1 (Homo sapiens), sequence (Q9NYA1 whole entry): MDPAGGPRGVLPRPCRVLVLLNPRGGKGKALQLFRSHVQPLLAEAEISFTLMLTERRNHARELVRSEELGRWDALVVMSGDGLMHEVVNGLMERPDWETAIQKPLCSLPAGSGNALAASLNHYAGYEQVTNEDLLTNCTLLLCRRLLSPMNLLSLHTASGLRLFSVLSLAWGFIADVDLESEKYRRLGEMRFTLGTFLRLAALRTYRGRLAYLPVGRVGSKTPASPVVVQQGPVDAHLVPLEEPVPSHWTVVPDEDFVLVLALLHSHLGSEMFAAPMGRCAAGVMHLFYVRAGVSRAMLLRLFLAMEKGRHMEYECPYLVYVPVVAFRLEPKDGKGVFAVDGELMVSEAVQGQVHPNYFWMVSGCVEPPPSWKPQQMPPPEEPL
Casein kinase II subunit alpha (Homo sapiens), sequence (P68400 whole entry, looked up): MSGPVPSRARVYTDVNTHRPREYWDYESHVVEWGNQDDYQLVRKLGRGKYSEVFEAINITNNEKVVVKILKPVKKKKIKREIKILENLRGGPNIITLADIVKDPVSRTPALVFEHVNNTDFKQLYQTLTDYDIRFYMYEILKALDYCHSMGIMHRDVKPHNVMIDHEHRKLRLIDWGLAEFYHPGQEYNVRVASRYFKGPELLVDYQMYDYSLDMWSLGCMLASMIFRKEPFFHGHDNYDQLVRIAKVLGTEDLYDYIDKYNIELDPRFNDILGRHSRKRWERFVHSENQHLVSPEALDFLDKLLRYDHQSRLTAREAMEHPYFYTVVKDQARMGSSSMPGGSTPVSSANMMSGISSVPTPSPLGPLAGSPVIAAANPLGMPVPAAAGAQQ

Usually inhibition stands for the change of the read-out against control, counted positive when it falls. Take `Cc1ccc(O)cc1Nc1ccnc2ccc(S(C)(=O)=O)cc12`: the inhibition is -1.32% in assay [1]; 1.04% in [2]; 1.77% in assay [3]; 3.63% in assay [4]; 8.35% in assay [5]; 5.42% in assay [6]. In addition, the inhibition was found to be 9.92% in assay [7], 6.57% in assay [8], 8.43% in [9] and 6.64% in assay [10].

With `Nc1nccc(-c2c(-c3ccc(F)cc3)nn3cc(C(F)(F)F)ccc23)n1`, the inhibition in assay [1] is 11.1%; in assay [2] it was -0.68%; in [3], 0%; in assay [4], 15.6%; in assay [5], 2.55%; in [6] it was -2.07%. In addition, the inhibition in assay [7] was -2.01%; in assay [8], 1.03%; in assay [9], 0.86%; in assay [10], 1.65%.

`Nc1ccc(C#Cc2cncnc2Nc2ccc(OCc3cccc(F)c3)c(Cl)c2)cc1`: the inhibition in assay [1] was -2.59%; in assay [2], -3.76%; in assay [3], 0%; in assay [4], 4.6%; in assay [5], 2.02%; in assay [6], 0.36%. The inhibition in assay [7] was determined as 2.27%; in [8], 4.1%; in assay [9] it was 4.66%; in assay [10], 3.63%.

On to `Cc1ccc2c(-c3ccnc(Nc4ccc5c(c4)OCCO5)n3)c(-c3ccc(C(F)(F)F)cc3)nn2n1`, for which the inhibition was -4.65% in [1]; -0.54% in [2]; 1.85% in assay [3]; 9.31% in assay [4]; 1.49% in assay [5]; 0.44% in [6]. Moreover, the inhibition in [7] is 0.46%; in assay [8] it was -1.92%; in assay [9], -5.04%; in assay [10], 4.65%.

As for `NS(=O)(=O)c1cccc(Nc2cc(-c3ccc(F)cc3)n[nH]2)c1`, the inhibition was -0.2% in [1]; 0.87% in assay [2]; -0.06% in [3]; 5.22% in assay [4]; 13.6% in assay [5]; 4.35% in assay [6]. Moreover, the inhibition in assay [7] stood at 11.3%; in assay [8] it was 5.51%; in assay [9], 4.5%; in assay [10], 8.55%.

As for `CCOc1nccc2c1nc(-c1nonc1N)n2CC`, the inhibition in [1] was 7.65%; in [2], -0.3%; in [3], 0.06%; in [4] it was 5.33%; in assay [5], 14.6%; in assay [6], 2.3%. Moreover, the inhibition in assay [7] stood at 3.59%; in assay [8], 0.86%; in [9] it was 5.41%; in assay [10] it was 7.17%.

As for `Nc1nccc(-c2c(-c3ccc(F)cc3)ncn2CCCN2CCOCC2)n1`, the inhibition in assay [1] was -6.06%; in [2], -0.3%; in [3] it was 0.84%; in assay [4] it was 2.78%; in assay [5], 4.35%; in assay [6], 3.83%. The inhibition in [7] was 5.27%; in [8], 6.3%; in [9], 5.49%; in assay [10], 4.76%.

With `CCCN1CCCC(c2ccc(Nc3nc(Nc4cc(F)ccc4C(N)=O)c4cc[nH]c4n3)c(OC)c2)C1` (stereo not given), the inhibition in assay [1] is 3.56%; in assay [2] it was 1.62%; in assay [3], -1.24%; in assay [4] it was 33.5%; in assay [5], 66.2%; in assay [6], 6.24%. Moreover, the inhibition in assay [7] was 4.21%; in [8] it was 8.08%; in assay [9], 4.25%; in [10] it was 4.93%.

For the compound `COC(=O)Nc1nc2cc(Oc3ccc(NC(=O)Nc4cccc(Br)c4)cc3)ccc2[nH]1`, the inhibition in assay [1] was -3.97%; in assay [2], 0.52%; in assay [3] it was 1.73%; in [4], 2.56%; in [5] it was 2.62%; in assay [6], 7.56%. Besides, the inhibition in assay [7] came to 7.22%; in assay [8] it was 5.61%; in [9] it was 7.62%; in assay [10], 4.82%.

Regarding `CN(C)c1cc2c(Nc3ccc4c(cnn4Cc4ccccc4)c3)ncnc2cn1`, the inhibition in assay [1] was -2%; in [2], -0.22%; in [3], -1.13%; in [4] it was 1.2%; in assay [5], -0.12%; in assay [6], 3.64%. For the same compound, the inhibition worked out at 8.41% in [7], 3.68% in [8], 3.14% in [9] and 3.9% in assay [10].

Take `Cc1ccc(NC(=O)CC2CC2)cc1-c1ccc(C(=O)NCC2CC2)cc1`: the inhibition was -1.09% in assay [1]; 0.51% in [2]; -0.13% in [3]; 4.55% in assay [4]; 8.23% in assay [5]; 0.25% in assay [6]. Further, the inhibition in assay [7] is 1.31%; in assay [8] it was 3.09%; in assay [9], 3.67%; in assay [10] it was 4.09%.

Regarding `O=C(Nc1ccc(Oc2ccc3[nH]c(NC(=O)c4ccco4)nc3c2)cc1)Nc1cc(C(F)(F)F)ccc1F`, the inhibition was 6.73% in assay [1]; 0.7% in [2]; -0.32% in [3]; 0.08% in assay [4]; -0.44% in assay [5]; 0.68% in [6]. For the same compound, the inhibition was 5.25% in assay [7], -0.61% in assay [8], -1.89% in assay [9] and -0.79% in assay [10].

On to `c1ccc(Nc2ncc(-c3ccccc3)o2)cc1`, for which the inhibition was 5.25% in [1]; 0.84% in [2]; 7.14% in assay [3]; 8.1% in assay [4]; 4.81% in assay [5]; 4.42% in [6]. The inhibition worked out at 6.78% in [7], 5.92% in assay [8], 7.79% in [9] and 3.13% in assay [10].

With `NC(=O)c1cccc(Nc2nccc(Nc3cccc(F)c3)n2)c1`, the inhibition stood at 0.76% in assay [1]; 0% in [2]; 0.34% in [3]; 1.61% in [4]; 3.67% in [5]; 0.56% in assay [6]. In addition, the inhibition is 4.67% in assay [7], 6.25% in [8], 22.3% in assay [9] and 2.08% in assay [10].
